# Assay results as given in PubChem BioAssay AID539 (SRMLSC, 2006).
# Out of some 65,000 compounds screened, about 320 (0.49%) were called active.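 Rule for the calls: active = top-ranked compounds by inhibition in the single 10 µM screen, taking a fixed number of the strongest; inactive = the rest, inconclusive results apart.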 What follows is part of a selection rich in actives, with near analogues and random picks from the rest.
# System: phosphomevalonate kinase (Streptococcus pneumoniae D39)
# Assay: S. pneumoniae PMK inhibitors, primary screen, biochemical, mevalonate pathway, pilot trial included (AID 539);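 note: 0% = full reaction with DMSO carrier and 100% = background rate without enzyme reaction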
# Conditions: purified PMK, PK/LDH-coupled NADH absorbance 340 nm, at 10 µM, stronger effect = higher value
# [1] = measured here: pilot screen replicates
Compound,inhibition,inhibition [1] [%]
CCOC(=O)c1[nH]c2ccc(OC)cc2c1NC(=O)CCN1CCN(Cc2ccccc2)CC1,6% (inactive),–
CC(=O)N1CCN(C(=O)Nc2cccc(C(F)(F)F)c2)CC1,17% (inactive),–
COc1ccc(-n2c(SCC(=O)OC(C)C)nnc2-c2ccccn2)cc1,8% (inactive),–
CCCN(c1ccc(C(C)C)cc1)S(=O)(=O)c1c(C)[nH]c(=O)[nH]c1=O,8% (inactive),–
CCOC(=O)C1CCN(C(=O)C2CCN(S(=O)(=O)N3CCCC3)CC2)CC1,30% (active),–
O=C1c2ccccc2C(=O)N1c1ccccc1S(=O)C(F)(F)F (configuration not stated),12% (inactive),–
C#CCN1CC(C)/C(=N/O)CC1C (configuration not stated),7% (inactive),–
COc1ccccc1NC(=O)C1=C(C)NC2=C(C(=O)CCC2)C1c1ccc(C)o1 (configuration not stated),26% (active),–
OCc1nc(CO)n(Cc2ccccc2)n1,14% (inactive),1
c1csc(-c2nc(-c3ccncc3)no2)c1,0% (inactive),–
COc1ccccc1NC(=O)CN1CCN(S(=O)(=O)c2ccc(Br)cc2)CC1,5% (inactive),–
CCOC(=O)C1CCN(C(=O)C2CCN(S(=O)(=O)CC)CC2)CC1,2% (inactive),–
O=C(O)CCN1C(=O)CC2(CCCCC2)C1=O,12% (inactive),–
COc1ccccc1NC(=O)C1=C(C)Nc2ncnn2C1c1ccc(C)o1 (configuration not stated),3% (inactive),2.5
CCOc1ccc2[nH]c(=O)c(CN(CCCO)C(C)=O)cc2c1,20% (inactive),–
Cc1ccc(C(=O)NC2CC(C)(C)NC(C)(C)C2)c(C)c1,1% (inactive),–
CCc1nnc(NC(=O)CSc2nnc(COc3ccc(C#N)cc3)n2-c2ccccc2)s1,4% (inactive),–
CCOC(=O)c1nnn(-c2nc(OC)nc(N(C)C)n2)c1-c1ccccc1,17% (inactive),–
O=C(Nc1cccc2c1CCCC2)C1CCN(C(=O)NC2CCCCC2)CC1,13% (inactive),–
CCOC(=O)N1CCC(NC(=O)COc2cc(=O)n(C)c3ccccc23)CC1,7% (inactive),–
Cc1ccc(S(=O)(=O)N2CCN(C(=O)CCC(=O)NC3CCCc4ccccc43)CC2)cc1 (configuration not stated),21% (inactive),–

Compound,inhibition,inhibition [1] [%]
Fc1c(F)c(C(F)(F)F)c(F)c(F)c1N1CCN(c2ccc3nnc(C(F)(F)F)n3n2)CC1,0% (inactive),–
O=C1CSC(=O)N1CCOCCN1C(=O)CSC1=O,8% (inactive),–
COCCN(CC(=O)Nc1ccccc1C)S(=O)(=O)c1ccc(S(=O)(=O)N2CCCC2)cc1,10% (inactive),2.5
Cn1c(SCC(=O)N2CCOCC2)nnc1-c1ccc(NC(=O)c2ccccc2F)cc1,40% (active),–
COC(=O)c1ccc(Oc2nc(Nc3ccc(F)cc3)nc(N3CCCC3)n2)cc1,4% (inactive),–
NC(=O)C1CCN(C(=O)c2ccc(C(F)(F)F)cc2)CC1,12% (inactive),–
COc1cc(OC)cc(C(=O)Nc2ncc3c(n2)CC(C)(C)CC3=O)c1,11% (inactive),–
CCOc1cc(CO)ccc1OCC(=O)N1CCCCC1,9% (inactive),–
Cc1nc2nc[nH]n2c(=O)c1NC(=O)c1cccc(OCC(C)C)c1,12% (inactive),–
c1cnc(NC2C3CC4CC(C3)CC2C4)nc1 (configuration not stated),7% (inactive),–
COc1ccc(CCn2nnnc2C(c2ccccc2)N2CCN(C)CC2)cc1OC (configuration not stated),18% (inactive),–
Cc1ccc(S(=O)(=O)N2CCOCC2)cc1C(=O)NCc1ccc(F)cc1,8% (inactive),–
CCOC(=O)c1c(C)oc2ccc(OCC(=O)N(CC)CC)cc12,2% (inactive),2.5
CCOc1ccc(CNC(=O)C2CCC(=O)N2C2CCCC2)cc1OC (configuration not stated),11% (inactive),–
CCCCCOC(=O)C1=C(C)Nc2nnnn2C1c1ccc(OC)c(OC)c1OC (configuration not stated),11% (inactive),–
COc1ccc(OC)c2c1sc(=NC(=O)CN1C(=O)CCC1=O)n2C,12% (inactive),–
COCCNC(=O)C(C#N)c1nc2ccccc2nc1N1CCN(Cc2ccc3c(c2)OCO3)CC1 (configuration not stated),2% (inactive),–
Cc1cc(NC(=O)c2cccc(N3C(=O)CCC3=O)c2)no1,11% (inactive),–
O=C(NC1CCN(Cc2ccccc2)CC1)c1ccccc1F,0% (inactive),–
O=C(COc1ccc2c3c(c(=O)oc2c1)CCC3)NC1CCCCC1,15% (inactive),–
N#Cc1ccccc1-n1c(N)c(C(=O)N2CCCC2)sc1=S,4% (inactive),–

Compound,inhibition,inhibition [1] [%]
Cc1ccc(C)c(NC(=O)C2CCCN2C(=O)OC(C)(C)C)c1 (configuration not stated),0% (inactive),–
CCCCNc1nc2c(c(=O)n(C)c(=O)n2C)n1Cc1cccc(OC)c1,0% (inactive),–
Cc1ccccc1-n1nnc2c(=O)oc3ccccc3c21,10% (inactive),4
Clc1ccc(Cn2ncc3c(NCc4cccnc4)ncnc32)cc1,9% (inactive),1.5
CCOC(=O)c1cccc(NC(=O)CN(c2ccc(C)cc2)S(=O)(=O)c2c(C)noc2C)c1,13% (inactive),–
COC(=O)CSc1nc(C2CC2)nc2ccccc12,15% (inactive),–
CCN(CC)S(=O)(=O)c1cccc(C(=O)NCC(=O)OCC(=O)NCc2ccccc2)c1,0% (inactive),–
CC(C)CCn1c(CN(C)Cc2ccccc2)nc2c1c(=O)n(C)c(=O)n2C,12% (inactive),–
O=C(Cn1nc(Cc2cccnc2)c2ccccc2c1=O)NCC1COc2ccccc2O1 (configuration not stated),7% (inactive),–
CCOC(=O)CSc1nc2c(c(=O)n(Cc3ccccc3Cl)c(=O)n2C)n1C,5% (inactive),–
COc1ccc(NC(=O)C2CCCN(S(=O)(=O)c3cccc4cccnc34)C2)cc1 (configuration not stated),8% (inactive),–
CCOC(=O)C1CCN(C(=O)C2CCN(S(=O)(=O)c3c(C)noc3C)CC2)CC1,11% (inactive),–
CCOC(=O)N1CCC(NC(=O)Cc2cn(C)c3ccccc23)CC1,5% (inactive),–
CCc1ccccc1NC(=O)c1cccs1,7% (inactive),–
N=c1c2c3c(sc2ncn1N)CCCCC3,17% (inactive),–
CC1(C)CC(=O)C=C(NC2CC(C)(C)NC(C)(C)C2)C1,8% (inactive),–
O=C(Nc1ccc(S(=O)(=O)N2CCCC2)cc1Cl)C1=COCCO1,14% (inactive),–
COc1ccc2[nH]c3ccc(OC)cc3c2c1,6% (inactive),–
COc1ccc(N(CC(=O)NC2CCCCCCC2)S(=O)(=O)c2c(C)nn(C)c2C)cc1,10% (inactive),–
